Results as given in PubChem BioAssay (Tox21).
Inconclusive results are not listed. Activity calls are given as the source filed them. Unless noted, the call rests on the fitted dose curve; in most records, active means well fitted curve in the direction sought with a large enough effect in the repeat runs; inconclusive means weak or mixed curves; inactive means no such curve, though single readings can be large; an effect the other way counts as inactive or inconclusive.

Legend:
[1] = qHTS assay for small molecules that induce genotoxicity in human embryonic kidney cells expressing luciferase-tagged ATAD5 (AID 651632); further: nearly all actives have a fitted effect of over 15% in size
Procedure, shortened: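 Reporter cells (HEK293T) express luciferase-tagged ATAD5, a protein that accumulates after DNA damage. Treat 16 hr at 37C/5% CO2, add Amplite, wait 30 min at RT, and read luminescence.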

[2] = qHTS assay for small molecule agonists of the p53 signaling pathway - cell viability (AID 651633; calls by dose curve;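 further: p53RE-bla HCT reporter cells with a stable beta-lactamase p53 reporter; series mostly up to about 83 µM; nearly all actives have a fitted effect of over 30% in size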)
Procedure, shortened: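 Viability counter-read: CellTiter-Glo luminescence (30 min, room temperature) in the same p53RE-bla plates. These plates had been exposed to compounds for 16 h at 37 C.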

[3] = qHTS assay for small molecules that induce genotoxicity in human embryonic kidney cells expressing luciferase-tagged ATAD5 - cell viability (AID 651634; calls by dose curve; further: nearly all actives have a fitted effect of over 25% in size)
Procedure, shortened: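 Seeding of 2,000 HEK293T ATAD5-luciferase cells per well preceded pin-tool compound transfer. Plates sat 15.5 hr at 37C under 5% CO2, then fluorescence was read after 30 min with CellTiter-Fluor.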

[4] = qHTS assay for small molecule disruptors of the mitochondrial membrane potential - cell viability (AID 720634; calls by dose curve;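 further: human HepG2 liver cancer cells; series mostly up to about 83 µM; nearly all actives have a fitted effect of over 20% in size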)
Procedure, shortened: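 Measuring cytotoxicity alongside mitochondrial potential, the screen quantified ATP by luminescence in HepG2 cells after 1 hr compound incubation and a 30 min room-temperature CellTiter-Glo step.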

[5] = qHTS assay to test for compound auto fluorescence at 590 nm (red) in HepG2 cells (AID 720674)
Procedure, shortened: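 We screened compounds on adherent HepG2 cells, incubating them for an hour at 37 C in 5% CO2 before reading emission at 590 nm under 540 nm excitation; values reflect equivalence to Rose Bengal sodium fluorescence.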

[6] = qHTS assay to test for compound auto fluorescence at 535 nm (green) in HepG2 cells (AID 720675)
[7] = qHTS assay to test for compound auto fluorescence at 460 nm (blue) in HEK293 cells (AID 720678)
Procedure, shortened: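 Auto fluorescence in the blue band was quantified as triamterene equivalency. HEK293 cells were seeded at 2,000/well, dosed after a 4-5 hr attachment, and kept overnight at 37C before the 405/460 nm reading.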

[8] = qHTS assay to test for compound auto fluorescence at 590 nm (red) in HEK293 cells (AID 720679)
Procedure, shortened: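 Autofluorescence equivalency to Rose Bengal sodium, 540/590nm, in HEK293 cells exposed overnight to 23 nL compound per well.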

[9] = qHTS assay to test for compound auto fluorescence at 535 nm (green) in HEK293 cells (AID 720680)
[10] = qHTS assay to test for compound auto fluorescence at 460 nm (blue) in HEK293 cell free culture (AID 720681)
Procedure, shortened: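 Blue fluorescence (Ex 405/Em 460 nm, triamterene-equivalent) was read immediately after pin transfer of compound or DMSO into medium (DMEM, 10% FBS) without cells.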

[11] = qHTS assay to test for compound auto fluorescence at 535 nm (green) in HEK293 cell free culture (AID 720682)
Procedure, shortened: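 Using fluorescein as calibrant, autofluorescence was quantified at 485/535 nm in cell-free DMEM containing 10% FBS after pintool addition of compound or vehicle.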

[12] = qHTS assay to test for compound auto fluorescence at 590 nm (red) in HEK293 cell free culture (AID 720683)
Procedure, shortened: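 Red-channel autofluorescence of compounds in culture medium (DMEM, 10% FBS), no cells, measured at 540/590 nm. Rose Bengal sodium is the reference fluorophore for equivalence.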

[13] = qHTS assay to test for compound auto fluorescence at 590 nm (red) in HepG2 cell free culture (AID 720684)
Procedure, shortened: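 Steps: dispense MEM/10% FBS medium, no cells; pin compound or DMSO vehicle; read red channel, Ex/Em 540/590 nm. Output given as Rose Bengal sodium equivalents.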

[14] = qHTS assay to test for compound auto fluorescence at 460 nm (blue) in HepG2 cell free culture (AID 720685)
Procedure, shortened: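 Compound (23 nL) or DMSO pinned into cell-free MEM with 10% FBS; blue fluorescence read at 405/460 nm excitation/emission, expressed as auto-fluorescence equivalency to triamterene.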

[15] = qHTS assay to test for compound auto fluorescence at 460 nm (blue) in HepG2 cells (AID 720687)
Procedure, shortened: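 Blue-channel autofluorescence (Ex/Em 405/460 nm, triamterene-equivalent) was measured after 1 hr compound exposure at 37 C, 5% CO2. Cells were HepG2, plated overnight at 37 C in MEM plus 10% FBS.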

[16] = target: Glucocorticoid receptor (Homo sapiens) (UniProt P04150); experiment: qHTS assay to identify small molecule antagonists of the glucocorticoid receptor (GR) signaling pathway (AID 720692; active means well fitted inhibition curve with a large enough effect in the signal ratio in the repeat runs, not every such curve was filed as active; the % refers to the signal ratio)
Procedure, shortened: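 Dexamethasone (5 nM final) stimulated a stably integrated GRE-beta-lactamase reporter in HeLa cells during 18 h co-incubation with compounds; signal was quantified as fluorescence intensity of B/G FRET substrate after 2 h.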

[17] = qHTS assay for small molecule disruptors of the mitochondrial membrane potential (AID 720635)
Procedure, shortened: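 Mitochondrial membrane potential tracked with Mito-MPS dye, red aggregates (ex 540/em 590 nm) against green monomers (ex 490/em 535 nm). Compound treatment 1 hr at 37C, dye 30 min in HepG2.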

[18] = qHTS assay to test for compound auto fluorescence at 535 nm (green) in HepG2 cell free culture (AID 720686)
[19] = target: Glucocorticoid receptor (Homo sapiens) (UniProt P04150); experiment: qHTS assay to identify small molecule agonists of the glucocorticoid receptor (GR) signaling pathway (AID 720691; active means well fitted activation curve with a large enough effect in the signal ratio in the repeat runs, not every such curve was filed as active; the % refers to the signal ratio)
Procedure, shortened: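 Reporter read-out: fluorescence intensity following 2 h room-temperature LiveBLAzer B/G FRET substrate loading. Prior step: GR-bla HeLa cells held 4 h, then treated 18 h at 37 C.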

[20] = qHTS assay for small molecule agonists of the p53 signaling pathway (AID 651631; calls by dose curve; further: nearly all actives have a fitted effect of over 15% in size)
Procedure, shortened: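 Stably transfected HCT-116 cells (beta-lactamase behind p53 response elements) get compounds after a 5 h settling period; 16 h later at 37 °C, FRET substrate is loaded and fluorescence read after 2 h.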
On the % scale 0 is the no-effect control and ±100 the full control effect.

Chain of Glucocorticoid receptor (Homo sapiens) (P04150 whole entry, looked up): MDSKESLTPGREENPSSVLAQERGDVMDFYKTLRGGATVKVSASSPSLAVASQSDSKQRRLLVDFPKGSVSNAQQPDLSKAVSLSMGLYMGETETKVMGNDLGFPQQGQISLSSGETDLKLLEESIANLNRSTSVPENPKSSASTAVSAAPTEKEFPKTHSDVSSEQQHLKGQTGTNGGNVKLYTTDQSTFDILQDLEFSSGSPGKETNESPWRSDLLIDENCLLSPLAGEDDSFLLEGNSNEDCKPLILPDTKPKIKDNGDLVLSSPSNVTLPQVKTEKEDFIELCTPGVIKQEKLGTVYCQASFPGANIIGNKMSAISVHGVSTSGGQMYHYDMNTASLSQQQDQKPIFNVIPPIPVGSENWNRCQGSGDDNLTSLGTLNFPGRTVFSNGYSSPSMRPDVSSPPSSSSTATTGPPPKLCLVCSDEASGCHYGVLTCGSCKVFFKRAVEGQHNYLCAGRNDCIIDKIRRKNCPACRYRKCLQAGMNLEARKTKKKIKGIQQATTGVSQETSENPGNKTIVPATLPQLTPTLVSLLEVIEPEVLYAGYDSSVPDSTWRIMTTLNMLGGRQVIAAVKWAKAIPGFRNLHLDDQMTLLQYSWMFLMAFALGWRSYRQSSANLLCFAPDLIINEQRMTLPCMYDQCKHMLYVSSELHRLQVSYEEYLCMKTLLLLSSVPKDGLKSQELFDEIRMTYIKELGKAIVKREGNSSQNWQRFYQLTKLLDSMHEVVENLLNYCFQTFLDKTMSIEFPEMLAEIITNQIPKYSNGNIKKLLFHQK

CC(C)C(C)C
inactive: Potency [1] | outcome [2] | outcome [3] | outcome [4] | outcome [5] | outcome [6] | outcome [7] | outcome [8] | outcome [9] | outcome [10] | outcome [11] | outcome [12] | outcome [13] | outcome [14] | outcome [15] | outcome [16]

O=Cc1ccccc1S(=O)(=O)O
inactive: Potency [1] | outcome [2] | outcome [3] | outcome [4] | Potency [17] | outcome [5] | outcome [6] | outcome [7] | outcome [8] | outcome [9] | outcome [10] | outcome [11] | outcome [12] | outcome [13] | outcome [14] | outcome [18] | outcome [15] | Potency [19] | outcome [16]

Cc1ccc(N)nc1
inactive: Potency [20] | outcome [2] | outcome [3] | outcome [4] | outcome [5] | outcome [6] | outcome [7] | outcome [8] | outcome [9] | outcome [11] | outcome [12] | outcome [13] | outcome [14] | outcome [15]

Cc1ccc(OC(=O)CC(C)C)cc1
inactive: Potency [1] | outcome [2] | outcome [3] | outcome [4] | Potency [17] | outcome [5] | outcome [6] | outcome [7] | outcome [8] | outcome [9] | outcome [10] | outcome [11] | outcome [12] | outcome [13] | outcome [14] | outcome [18] | Potency [19]

C=CCCCCCCCCCCCCCC
inactive: outcome [2] | outcome [3] | outcome [4] | fluorescence, relative to Rose Bengal [5] -0.0589% [at 18.6 µM] | fluorescence, % of fluorescein control [6] -0.0523% [at 18.6 µM] | fluorescence, % of triamterene [7] 0.0937% [at 18.6 µM] | fluorescence, % of fluorescent control [8] 0.0885% [at 18.6 µM] | fluorescence, % of fluorescein [9] -0.003% [at 18.6 µM] | fluorescence, % of fluorescent control [10] 0.006% [at 18.6 µM] | activity change [11] 0.0547% [at 18.6 µM] | fluorescence, % of fluorescent control [12] -0.342% [at 18.6 µM] | fluorescence, % of Rose Bengal [13] 0.0019% [at 18.6 µM] | fluorescence, % of fluorescent control [14] -0.0168% [at 18.6 µM] | fluorescence, % of fluorescein control [18] 0.0254% [at 18.6 µM] | Potency [19] | outcome [16]

O=C1CC2(CCCC2)CC(=O)N1CCNCC1COc2ccccc2O1 (stereo not given)
inactive: outcome [3] | outcome [4] | outcome [6] | outcome [7] | outcome [8] | outcome [9] | outcome [10] | outcome [11] | outcome [12] | outcome [13] | outcome [14] | outcome [18] | outcome [15]

N=C(N)S(=O)O
inactive: outcome [3] | outcome [4] | Potency [17] | outcome [5] | outcome [6] | outcome [7] | outcome [8] | outcome [9] | outcome [10] | outcome [11] | outcome [12] | outcome [13] | outcome [14] | outcome [18] | outcome [15]

CC(=O)OCC(=O)[C@@]1(O)CC[C@H]2[C@@H]3CCC4=CC(=O)C=C[C@]4(C)[C@H]3[C@@H](O)C[C@@]21C
inactive: outcome [2] | outcome [3] | outcome [4] | outcome [5] | outcome [6] | outcome [7] | outcome [8] | outcome [9] | outcome [10] | outcome [11] | outcome [12] | outcome [13] | outcome [14] | outcome [18] | outcome [15]
